# Source: PubChem BioAssay
# In the library only some 21% were active in any assay of this set; here they are far more common.
# TDP1 cell noCPT = qHTS for Inhibitors of human tyrosyl-DNA phosphodiesterase 1 (TDP1): qHTS in cells in absence of CPT; actives 15% (n = 420,000); Potency, µM (titrated, usually from 46.2 µM), for inactives: at the top dose activity change, negative = growth inhibition, actives largely listed as inhibitors; DT40 Tdp1-/- hTDP1 cells, no CPT, ATP luminescence, 48 h; AID 686978, 2013; note: potency is the fitted concentration of half-maximal effect; nearly all actives have a fitted effect of over 55% in size
#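 No-CPT arm: Tdp1-/-;hTDP1 DT40 cells (400/well) plus compounds, incubated ≥48 hr at 37 °C. Readout CellTiter-Glo luminescence.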
# TDP1 cell CPT = qHTS for Inhibitors of human tyrosyl-DNA phosphodiesterase 1 (TDP1): qHTS in cells in presence of CPT | AID 686979, 2013 | Potency, µM (doses to about 46.2 µM), inactives show top-dose activity change, negative = growth inhibition, hits mostly inhibitors | actives 12% (n = 420,000) | chicken DT40 Tdp1-/-;hTDP1 cells + 20 nM CPT, ATP luminescence, 48 h; note: potency is the fitted concentration of half-maximal effect; nearly all actives have a fitted effect of over 55% in size
#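 Chicken DT40 Tdp1-/- cells stably complemented with human TDP1 were seeded at 400 cells/well in medium containing 20 nM camptothecin, exposed to pin-transferred compounds, and grown at 37 °C for at least 48 hr. Viability was read as ATP luminescence.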
# RORg inh = qHTS for inhibitors of ROR gamma transcriptional activity | actives 5.4% (n = 310,000) | Potency, µM (highest dose often 53.6 µM), for inactives: at the highest dose activity change, negative = inhibition, actives largely listed as inhibitors | Drosophila S2 Gal4-RORgamma UAS-luciferase reporter, 20 h; note: potency is the fitted concentration of half-maximal effect; nearly all actives have a fitted effect of over 60% in size
# Target sequence (P51450 whole entry, looked up, the tested form may be a part): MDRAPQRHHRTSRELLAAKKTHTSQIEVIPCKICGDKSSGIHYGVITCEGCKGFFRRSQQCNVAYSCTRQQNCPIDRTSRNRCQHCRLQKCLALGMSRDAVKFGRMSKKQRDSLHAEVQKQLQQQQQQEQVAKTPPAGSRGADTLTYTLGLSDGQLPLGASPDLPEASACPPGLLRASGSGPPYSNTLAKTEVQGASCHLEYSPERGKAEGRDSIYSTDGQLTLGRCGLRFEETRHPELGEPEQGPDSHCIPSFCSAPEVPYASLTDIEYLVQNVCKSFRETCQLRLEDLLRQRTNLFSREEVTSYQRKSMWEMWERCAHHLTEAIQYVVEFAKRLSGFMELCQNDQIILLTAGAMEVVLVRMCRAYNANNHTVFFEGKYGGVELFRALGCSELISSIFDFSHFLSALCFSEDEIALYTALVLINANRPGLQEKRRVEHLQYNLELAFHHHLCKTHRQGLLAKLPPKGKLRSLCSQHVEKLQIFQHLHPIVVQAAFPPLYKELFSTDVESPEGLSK
#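 ROR gamma transcriptional activity was tracked as Gal4-UAS luciferase output in stably transfected Drosophila Schneider cells, with compound added 1 hr before 700 uM copper sulfate induction and a 20 hr ambient-temperature incubation.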
# IL-1B inflam inh = qHTS for Inhibitors of Inflammasome Signaling: IL-1-beta AlphaLISA Primary Screen. actives 4.7% (n = 360,000). AID 743279, 2014. activity change, % at 57.5 µM. THP-1 LPS/ATP IL-1B secretion, AlphaLISA, 16 h; stronger effect = lower value; in the data active = activity change below about -50%; inconclusive = mostly about -30% to -49%
#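 THP-1 cells pretreated 1 hr with compounds (up to 57.5 uM final), then stimulated with LPS (250 ng/mL final) plus ATP (1.25 mM final); secreted IL-1B measured by AlphaLISA after 16 hr, decreased signal indicating inhibition.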
# ELG1 repair inh = qHTS screen for small molecules that inhibit ELG1-dependent DNA repair in human embryonic kidney (HEK293T) cells expressing luciferase-tagged ELG1; HEK293T ELG1-luciferase reporter, luminescence, 16 h; DNA damage induced by 5-fluorouridine; Potency, µM (titrated, usually from 46.1 µM), inactives show top-dose activity change, negative = inhibition, actives largely listed as inhibitors; actives 2.3% (n = 330,000); AID 504467, 2011; note: potency is the fitted concentration of half-maximal effect; nearly all actives have a fitted effect of over 55% in size
#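 Luminescence from the luciferase reporter, measured 30 min after ONE-Glo reagent at room temperature, was the read-out. Beforehand, 2,000 cells per well were exposed for 16 hr at 37 °C to 5-fluorouridine together with compound or vehicle.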
# Gal4-VP16 FLuc = VP16 counterscreen qHTS for inhibitors of ROR gamma transcriptional activity; AID 2546, 2010; Drosophila S2 Gal4-VP16 UAS-luciferase, luminescence, 20 h; actives 3.5% (n = 310,000); Potency, µM (titrated, usually from 53.6 µM), inactives show at the highest dose activity, negative = inhibition, actives largely listed as inhibitors;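 note: Gal4-VP16 expression switched on by copper sulfate through the metallothionein promoter; potency is the fitted concentration of half-maximal effect; nearly all actives have a fitted effect of over 50% in size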
# Active calls of the source: *; i = inactive; ? = inconclusive; nt = no result given; [ ] = remark or other dose. Unless noted, calls come from the whole dose curve; as a rule, active = well fitted curve in the direction sought with a large enough effect; inconclusive = small, poorly fitted or top-dose-only effect, or another doubt; inactive = no such curve, though single readings can be large; an effect the other way counts as inactive or inconclusive. % is set by controls: 0 for no effect and ±100 for the full control effect.
SMILES,TDP1 cell noCPT,TDP1 cell CPT,RORg inh,IL-1B inflam inh,ELG1 repair inh,Gal4-VP16 FLuc
COc1ccccc1N1CCN(C2CCCN(Cc3cccc(O)c3)C2)CC1 (stereo not drawn),0%,-20%,17%,-9,-6%,-4%
COc1cccc2c(=O)c(C(=O)NCc3cccs3)c[nH]c12,6.5µM*,-13%,?,2,?,-5%
O=C(CCNS(=O)(=O)c1ccc(Cl)cc1)N1CCN(Cc2ccccc2)CC1,-17%,-24%,?,-2,-11%,-6%
O=S(=O)(c1ccc2c(c1)OCCO2)N1CCN(CCc2ccccc2)CC1,-13%,-29%,nt,nt,nt,nt
CC(=O)c1cccc(NC(=O)Cn2cnc(S(=O)(=O)N3CCOCC3)c2)c1,14%,-11%,-12%,7,13%,-6%
O=C(CN(CCO)Cc1ccccc1)N1CCN(S(=O)(=O)c2ccccc2)CC1,-6%,-2%,nt,18,nt,nt
Cc1ccc(S(=O)(=O)NCC(=O)N(CC2CCCO2)C(C(=O)NCC2CCCO2)C(C)C)cc1 (stereo not drawn),0%,15%,0%,6,1%,3%
Fc1ccccc1Nc1nc2ccccc2o1,?,-3%,?,-16,?,?
O=C1Nc2ccccc2/C1=C/c1ccccc1Cl,?,6%,?,-12,-9%,-10%
Cc1nn(-c2ccccc2)c(OC(=O)c2ccc(Br)cc2)c1S(=O)(=O)c1ccccc1,-2%,-6%,nt,nt,nt,nt
Cn1c(=O)c2c(nc(N3CCCCCC3)n2Cc2cccc3ccccc23)n(C)c1=O,26µM*,?,3%,11,?,-9%
O=C1CCC[C@@H]2C=C[C@H](c3ccc(Br)cc3)[C@H]3CCN1[C@@H]32,18µM*,?,nt,-4,nt,nt
Nc1c(-c2nc(-c3ccc(Cl)cc3)cs2)c2ccccn2c1C(=O)c1ccc2c(c1)OCO2,-20%,-16%,nt,nt,nt,nt
CCCCN(CCCC)CP(=O)(c1ccccc1)c1ccccc1,15µM*,16µM*,1%,-8,-8%,-7%
Cc1ccccc1CC(=O)Nc1cccc(S(=O)(=O)N2CCCC2)c1,11%,-8%,nt,0,-19%,nt
CCN(CC)S(=O)(=O)c1ccc(-c2cn3cc(Cl)ccc3n2)cc1,18µM*,?,13%,2,24%,?
CC(=O)C1=CCC(c2ccc(Cl)cc2)N(S(=O)(=O)c2ccccc2)C1 (stereo not drawn),18µM*,21µM*,nt,-12,nt,nt
O=C(NCCc1nc2ccccc2n1CCCOc1ccc2ccccc2c1)C1CCCCC1,11µM*,?,nt,nt,nt,nt
Cc1ccccc1CNC(=O)c1csc([C@@H]2C[C@H](O)[C@@H](CO)O2)n1,-10%,-4%,nt,3,nt,nt
COc1ccc(C(=O)CCS(=O)(=O)c2ccc(F)cc2)cc1OC,nt,nt,-5%,nt,-5%,-11%
Cc1ccc(C(=O)N2CCN(c3ccc([N+](=O)[O-])cc3-n3cccc3)CC2)cc1,18µM*,?,32%,?,-16%,-12%
Cc1nc2ncnn2c(C)c1CCC(=O)NCCCN1CCN(c2cccc(Cl)c2)CC1,-13%,3%,23%[0.365 µM],0,-11%,nt
N#CCCn1c(=O)c(CCc2ccccc2)nc2cnc(Oc3cccc(Cl)c3)nc21,?,?,0%,nt,nt,-1%
c1ccc2[nH]c(-c3ccc4c(c3)OCO4)nc2c1,18µM*,?,nt,nt,nt,nt
CCOc1ccc(/C=N/NC(=O)Cc2ccccc2)cc1CN1CC2CC(C1)c1cccc(=O)n1C2 (stereo not drawn),21µM*,?,nt,-104*,?,nt
SMILES,TDP1 cell noCPT,TDP1 cell CPT,RORg inh,IL-1B inflam inh,ELG1 repair inh,Gal4-VP16 FLuc
CCCc1cc(=O)[nH]c(SCC(=O)N2CCCC2=O)n1,0%,0%,nt,23,4%,nt
CCCCn1c(N)c(N(CC(C)C)C(=O)CSc2nn(-c3ccc(F)cc3)c(=S)s2)c(=O)[nH]c1=O,-3%,?,nt,-3,nt,nt
N/C(=N/OC(=O)c1ccc(Cl)cc1)c1ncc([N+](=O)[O-])s1,21µM*,16µM*,-13%,-6,?,8%
COc1cccc(/C=N/Nc2cc(N3CCOCC3)ncn2)c1O,6.5µM*,5.8µM*,11µM*,-90*,12µM*,11µM*
CCOc1ccc(C(=O)N(Cc2ccc(OC)cc2)Cc2cc3cc(OC)ccc3[nH]c2=O)cc1,-20%,-11%,-41%,4,-13%,?
COCCNc1nc2c(c(=O)n(Cc3cccc(Br)c3)c(=O)n2C)n1C,23µM*,?,3%,26,-2%,12%
Cc1c2ccccc2nc2c(F)c(NCCO)c(F)c(F)c12,?,?,-26%,-87*,?,-18%
CC(C)NC(=O)C1(C)CN(S(C)(=O)=O)CC(=O)N1C1CCN(Cc2ccccc2)CC1 (stereo not drawn),5%,-3%,nt,31,nt,nt
Cc1ccc(OCC(=O)Nc2ccc(-c3nc4ccccc4o3)cc2)c(C)c1,-14%,-18%,nt,nt,nt,nt
O=C(COC(=O)Cc1ccc(Br)cc1)NC1CCCC1,-4%,4%,nt,-6,3%,nt
Cc1cc(N)n2ncc(-c3ccc(Cl)cc3)c2n1,?,18µM*,28%,-14,?,20%
Cc1ccc(S(=O)(=O)Nc2cccc3c2O[C@H](CN(C)C(=O)Nc2cccc4ccccc24)[C@H](C)CN([C@H](C)CO)C3=O)cc1,21µM*,21µM*,nt,?,5%,nt
CCOCC(=O)NC1CCc2cc(OC(=O)COCC)c(OC)c(OC)c2-c2ccc(SC)c(=O)cc21 (stereo not drawn),0.15µM*,0.023µM*,nt,27,nt,nt
COc1ccc(S(=O)(=O)N2CCOCC2)cc1C(=O)N1CCCCC1,-2%,-6%,-22%,9,?,3%
COC(=O)N[C@@H](CCc1ccccc1)[C@]1(C(C)=O)CCCC1=O,nt,nt,?,nt,nt,-5%
Cc1nc2c(OCc3ccc(C(F)(F)F)cc3)cccn2c1N(C)C(=O)CCC1CCCC1,?,?,nt,-11,nt,nt
